Screens (PubChem)
hgDAF-12 ag = H. glycines DAF-12 receptor agonists, primary screen, cell-based, luminescence, HEK293, GAL4 fusion, UAS-luciferase. HEK293 GAL4-hgDAF12 UAS-luciferase reporter, agonist luminescence; normalized to butyrate control. Nuclear hormone receptor DAF-12 (Heterodera glycines), GAL4 fusion. activation, % at 6.8 µM. 1.8% of 370,000 active;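 active = activation above a cutoff set at the mean of all screened compounds plus 3 SD, cut at about 10% in these data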;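 also: 0% = DMSO wells and 100% = sodium butyrate wells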
SMARCA2 act = SMARCA2 (BRM) function activators, primary screen, cell-based, luminescence, high throughput. 1% of 370,000 active. MG213 cells, MMTV-luciferase reporter, dexamethasone, overnight. activation, % at 9.1 µM; in the data active = activation above about 7.8%;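 also: 0% = vehicle wells and 100% = reference activator wells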
DAX1 inh-1 = DAX1 (NR0B1) inhibitors on StAR promoter, primary screen, cell-based, luminescence, SF-1 (NR5A1), full-length DAX-1 | inhibition, % at 6.8 µM | 1.1% of 370,000 active | HEK293T StAR-luciferase reporter, SF-1/DAX-1 repression relief | AID 652010, 2013;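 active = inhibition above the mean over all tested compounds plus 3 SD, cut at about 3.6% in these data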;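 also: 0% = DAX-1 cells with DMSO and 100% = cells lacking DAX-1 with DMSO; higher inhibition means more luminescence from relief of DAX-1 repression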
DAX1 inh-2 = DAX1 (NR0B1) inhibitors, primary screen, cell-based, HEK293, Gal4-DAX1, luciferase luminescence. Nuclear receptor subfamily 0 group B member 1 (Homo sapiens), P51843. 0.99% of 340,000 active. inhibition, % at 6.75 µM. HEK293 Gal4-DAX1 luciferase reporter;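 active = inhibition above the mean over all tested compounds plus 3 SD, cut at about 4.2% in these data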;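 also: 0% = DAX1-transfected cells with DMSO and 100% = empty-vector control cells with DMSO; inhibition shows as a rise in luminescence from relieved DAX1 repression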
Target sequence (P51843 207-470 limits assumed): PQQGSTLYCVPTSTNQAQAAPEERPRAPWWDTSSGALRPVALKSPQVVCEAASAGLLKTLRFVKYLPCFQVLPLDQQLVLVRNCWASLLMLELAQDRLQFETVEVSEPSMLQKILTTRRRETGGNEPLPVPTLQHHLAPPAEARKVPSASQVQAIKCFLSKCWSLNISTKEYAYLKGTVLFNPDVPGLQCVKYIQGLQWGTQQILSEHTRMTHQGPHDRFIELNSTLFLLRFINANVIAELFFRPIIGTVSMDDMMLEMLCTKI
ssDAF12 agonist = S. stercoralis DAF-12 nuclear receptor activators, primary screen, cell-based, luminescence, HEK293, GRIP1 co-expression, lit1-tk-luc; activation, % at 6.8 µM; 1% of 370,000 active; HEK293 ssDAF-12/GRIP1 lit1-tk-luc reporter; % of 3 µM dafachronic acid response;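 active = activation above the mean over all tested compounds plus 3 SD, cut at about 0.9% in these data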;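 also: 0% = DMSO-only wells and 100% = 3 µM delta7-dafachronic acid wells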
hcDAF12 agonist = H. contortus DAF-12 nuclear receptor activators, primary screen, cell-based, luminescence, HEK293, lit1-tk-luc reporter | activation, % at 6.8 µM | HEK293 hcDAF-12 lit1-tk-luc reporter; 0% DMSO, 100% Δ7-dafachronic acid | 1.4% of 370,000 active;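 active = activation above the mean of all tested compounds plus 3 SD, cut at about 5.5% in these data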;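 also: 100% = response to 3 µM Δ7-dafachronic acid high control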
Starred values were filed as active, the others as inactive; · = not tested or not shown. Rows were chosen to be rich in hits. Some 4.8% of all compounds tested hit in one or more screens of this group.

SMILES	hgDAF-12 ag	SMARCA2 act	DAX1 inh-1	DAX1 inh-2	ssDAF12 agonist	hcDAF12 agonist
O=[N+]([O-])c1ccc(Nc2nc(N3CCOCC3)nc(N3CCOCC3)n2)cc1	0	1	0	0	1.1*	0
O=C(N/N=C\CCc1ccccc1)c1ccco1	13*	7	2	2	0	3
COc1ccc(-c2csc(C(O)c3ccccc3)n2)cc1 (stereo unspecified)	5	2	3.8*	·	0	3
COC(=O)c1ccc(-c2nc3cc(Cl)c(N)cc3s2)cc1	11*	6	2	1	1	3
O=S1(=O)c2c(cccc2N2CCC[C@@H]2CO)O[C@@H]2CCN1C2	0	-1	0	·	0	1
Clc1ccc(Nc2nnc(-c3ccc4c(c3)OCO4)o2)cc1	9	1	3.9*	·	-1	3
O=C1/C(=C\c2ccc([N+](=O)[O-])cc2)CCc2ccccc21	11*	0	1	3	0	4
COc1ccc(-c2csc(NC(=O)COC(=O)c3ccco3)n2)cc1	11*	0	2	-1	-1	3
CCN(CC)C(=O)CC[C@H]1CC[C@]2(CCCN(Cc3ccc(OC)cc3)C2)O1	1	-2	1	·	-1	1
COc1ccccc1OCCNC(=O)CNC(=O)c1ccc(C(C)(C)C)cc1	-1	2	-1	-1	-1	0
COc1cccc(-c2cnc3cccnn23)c1	12*	4	2	·	-1	-1
O=C(NCc1cccs1)C1CCCN(S(=O)(=O)c2ccccc2)C1 (stereo unspecified)	-4	-4	0	·	-1	-2
COC(=O)c1sc(=S)n(Cc2ccccc2)c1C	1	-3	0	12*	-1	-1
C[C@@H]1/C=C/CC(=O)N[C@H](c2cccc(Br)c2)[C@H](C)/C=C/CC(=O)N[C@@H]1c1cccc(Br)c1	-2	1	-1	·	-1	-4
COc1ccc(/C=N\NC(=O)CN2CCN(Cc3ccccc3)CC2)cc1OCc1ccccc1	3	-6	-4	·	-2	-2
COc1ccc(OC)c(S(=O)(=O)N2CCCCC2C(=O)N2CCN(c3ccccc3F)CC2)c1 (stereo unspecified)	-3	-1	-1	·	-2	-3
COc1cccc(CN2CCN(Cc3cc(OC)c(OC)c(OC)c3)CC2)c1OC	2	-2	0	-2	1.3*	4
CCc1cccc(CC)c1NC(=S)NCc1nc2ccccc2[nH]1	1	0	0	5.4*	0	2
COC(=O)c1ccc(N2CCN(CC(=O)c3ccc(C)cc3)CC2)c([N+](=O)[O-])c1	4	0	0	1	0	6.0*
COc1ccc2[nH]c(=O)c(CNc3cccc(C)c3)cc2c1	10	4	1	1	1.2*	5.7*
Cc1ccc2nc(SCC(=O)c3ccc4c(c3)NC(=O)CO4)[nH]c2c1	11*	5	1	-1	0	5
CC(C)n1c(NCc2nc3ccccc3n2C)nc2ccccc21	1	-3	0	1	0	0
COc1ccc(N2C[C@@]3(O)CC[C@@H](O)[C@@H](OC)[C@@H]3[C@@](C)(O)[C@@H]2CC=C(C)C)cc1	2	-3	0	·	-1	3
C[C@@H]1OC(C2CCCCC2)N(C)[C@H]2C[C@H]3c4[nH]c5cccc(-c6cccc(F)c6)c5c4CCN3C(=O)[C@@H]12 (stereo partly specified)	1	-5	-1	·	-2	-4
CN(C)CCCN(C(=O)c1cc(-c2cccs2)nc2ccccc12)c1nc2c(F)cccc2s1	0	-2	4.1*	1	-1	-1
Cc1cc(C)c2c(c1)N[C@H](c1cccs1)[C@@H]1CCO[C@H]21	1	-1	0	1	-1	-2
